From paper PMC5700166

biological target: T1, GST-Co-NF-kB (Capsaspora owczarzaki, UniProt F1ARL5 200-546); test: protein-binding microarray (PBM); PBM: ~300 nM protein, 6 mM HEPES pH 7.8, 80 mM KCl, 0.5 mM EDTA, 0.5 mM EGTA, 6% glycerol, 35 ng/ul poly-dIdC, 1% milk, 1 h, room temperature; Ap Aiptasia and Nv Nematostella (sea anemones) / Co Capsaspora / Aq Amphimedon (sponge) / Dm Drosophila / Hu human; RHD is the Rel homology domain; high values mean tight binding; conditions: dsDNA, one strand shown
T1 sequence: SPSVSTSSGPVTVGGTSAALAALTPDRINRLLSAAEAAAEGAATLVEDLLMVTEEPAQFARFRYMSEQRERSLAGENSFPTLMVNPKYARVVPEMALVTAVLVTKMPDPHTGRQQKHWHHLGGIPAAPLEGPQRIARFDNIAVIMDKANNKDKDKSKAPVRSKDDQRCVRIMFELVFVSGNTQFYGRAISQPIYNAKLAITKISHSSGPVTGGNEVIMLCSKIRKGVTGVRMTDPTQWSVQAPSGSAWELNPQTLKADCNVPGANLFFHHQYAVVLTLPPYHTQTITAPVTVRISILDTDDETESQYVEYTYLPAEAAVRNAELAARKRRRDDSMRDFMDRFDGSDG

Sequence	binding signal [z-score]
CCGATTAACATCACAAATTTTCCTGATGTTAATCGGGTCTTGATTCGCTTGACGCTGCTG	1.2
CCGATTAACATCAACGTGATTTGTGATGTTAATCGGGTCTTGATTCGCTTGACGCTGCTG	1.11
CCGATTAACATCACGGTGTGGGTTGATGTTAATCGGGTCTTGATTCGCTTGACGCTGCTG	1.37
CCGATTAACATCAGGGTATAACGTGATGTTAATCGGGTCTTGATTCGCTTGACGCTGCTG	1.1
CCGATTAACATCAGGAAAAAAACTGATGTTAATCGGGTCTTGATTCGCTTGACGCTGCTG	1.06
CCGATTAACATCAGGGAGCGGTTTGATGTTAATCGGGTCTTGATTCGCTTGACGCTGCTG	1.07
CCGATTAACATCAGGGTGTAGTTTGATGTTAATCGGGTCTTGATTCGCTTGACGCTGCTG	1.14
CCGATTAACATCAAGAGAGAAAGTGATGTTAATCGGGTCTTGATTCGCTTGACGCTGCTG	1.16
CCGATTAACATCAATTTTTGCCCTGATGTTAATCGGGTCTTGATTCGCTTGACGCTGCTG	1.72
CCGATTAACATCATGTCGGGTGATGATGTTAATCGGGTCTTGATTCGCTTGACGCTGCTG	1.26
CCGATTAACATCACCAAGTATAGTGATGTTAATCGGGTCTTGATTCGCTTGACGCTGCTG	1.42
CCGATTAACATCAATGTCGGTGGTGATGTTAATCGGGTCTTGATTCGCTTGACGCTGCTG	1.2
CCGATTAACATCACCCACGAGGGTGATGTTAATCGGGTCTTGATTCGCTTGACGCTGCTG	1.35
CCGATTAACATCACCCATTTCCGTGATGTTAATCGGGTCTTGATTCGCTTGACGCTGCTG	1.41
CCGATTAACATCATACCTCCCGTTGATGTTAATCGGGTCTTGATTCGCTTGACGCTGCTG	1.01
CCGATTAACATCAGGGCAAAAAATGATGTTAATCGGGTCTTGATTCGCTTGACGCTGCTG	1.84
CCGATTAACATCACACCCGCAACTGATGTTAATCGGGTCTTGATTCGCTTGACGCTGCTG	1.54
CCGATTAACATCACCCTACAAGTTGATGTTAATCGGGTCTTGATTCGCTTGACGCTGCTG	3.08
CCGATTAACATCACCCACGACGATGATGTTAATCGGGTCTTGATTCGCTTGACGCTGCTG	1.01
CCGATTAACATCAGGTCACCCCATGATGTTAATCGGGTCTTGATTCGCTTGACGCTGCTG	2.51
CCGATTAACATCATCGCGGGTAGTGATGTTAATCGGGTCTTGATTCGCTTGACGCTGCTG	1.37
CCGATTAACATCACAATAACGGGTGATGTTAATCGGGTCTTGATTCGCTTGACGCTGCTG	1.26
CCGATTAACATCACCTTCTTTACTGATGTTAATCGGGTCTTGATTCGCTTGACGCTGCTG	1.57

biological target: T2, GST-Dm-Relish (Drosophila melanogaster, UniProt Q94527 99-473); test: as above; conditions: dsDNA, one strand shown
T2 sequence: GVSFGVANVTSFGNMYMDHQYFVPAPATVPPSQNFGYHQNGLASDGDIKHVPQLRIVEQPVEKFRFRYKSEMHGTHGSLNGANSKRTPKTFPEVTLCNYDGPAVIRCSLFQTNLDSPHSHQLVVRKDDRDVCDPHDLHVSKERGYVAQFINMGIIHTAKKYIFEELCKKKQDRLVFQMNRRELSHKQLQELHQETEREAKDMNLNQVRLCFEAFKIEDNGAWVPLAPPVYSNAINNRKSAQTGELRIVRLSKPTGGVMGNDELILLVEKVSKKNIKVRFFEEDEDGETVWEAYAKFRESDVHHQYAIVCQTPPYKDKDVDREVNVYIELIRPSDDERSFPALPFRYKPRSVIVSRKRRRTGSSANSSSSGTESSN

Sequence	binding signal [z-score]
CCGATTAACATCACGTGATTTCCTGATGTTAATCGGGTCTTGATTCGCTTGACGCTGCTG	4.11
CCGATTAACATCAAAATTCCAATTGATGTTAATCGGGTCTTGATTCGCTTGACGCTGCTG	1.02
CCGATTAACATCACAAATTTTCCTGATGTTAATCGGGTCTTGATTCGCTTGACGCTGCTG	2.01
CCGATTAACATCACAGAAAATCCTGATGTTAATCGGGTCTTGATTCGCTTGACGCTGCTG	1.19
CCGATTAACATCAGTATTTTCCATGATGTTAATCGGGTCTTGATTCGCTTGACGCTGCTG	1.33
CCGATTAACATCAGGAAAAAAACTGATGTTAATCGGGTCTTGATTCGCTTGACGCTGCTG	1.23
CCGATTAACATCAAATAAATTCCTGATGTTAATCGGGTCTTGATTCGCTTGACGCTGCTG	1.27
CCGATTAACATCAGGGTGTAGTTTGATGTTAATCGGGTCTTGATTCGCTTGACGCTGCTG	1.07
CCGATTAACATCAGTACATTCCATGATGTTAATCGGGTCTTGATTCGCTTGACGCTGCTG	2.01
CCGATTAACATCAGCATCCACGGTGATGTTAATCGGGTCTTGATTCGCTTGACGCTGCTG	1.01
CCGATTAACATCACAAAATTCCATGATGTTAATCGGGTCTTGATTCGCTTGACGCTGCTG	1.67
CCGATTAACATCACGTATTTTCCTGATGTTAATCGGGTCTTGATTCGCTTGACGCTGCTG	1.2
CCGATTAACATCAGGAAAATACATGATGTTAATCGGGTCTTGATTCGCTTGACGCTGCTG	4.66
CCGATTAACATCAGGAAAGAACATGATGTTAATCGGGTCTTGATTCGCTTGACGCTGCTG	3.57
CCGATTAACATCACCCACGAGGGTGATGTTAATCGGGTCTTGATTCGCTTGACGCTGCTG	1.29
CCGATTAACATCACCCATTTCCGTGATGTTAATCGGGTCTTGATTCGCTTGACGCTGCTG	1.34
CCGATTAACATCAGTAGTTTCCATGATGTTAATCGGGTCTTGATTCGCTTGACGCTGCTG	1.79
CCGATTAACATCAGGCGGTAAGGTGATGTTAATCGGGTCTTGATTCGCTTGACGCTGCTG	1.01
CCGATTAACATCACCCACGACGATGATGTTAATCGGGTCTTGATTCGCTTGACGCTGCTG	1.04
CCGATTAACATCACCGCAGCATGTGATGTTAATCGGGTCTTGATTCGCTTGACGCTGCTG	1.18
CCGATTAACATCAAAGGAAATTCTGATGTTAATCGGGTCTTGATTCGCTTGACGCTGCTG	1.56
CCGATTAACATCAGAGTAATTCCTGATGTTAATCGGGTCTTGATTCGCTTGACGCTGCTG	2.26
CCGATTAACATCAAATTTTCCACTGATGTTAATCGGGTCTTGATTCGCTTGACGCTGCTG	1.2
CCGATTAACATCACAATAACGGGTGATGTTAATCGGGTCTTGATTCGCTTGACGCTGCTG	1.63
